Most compounds without a hit are left out; they make up all but 7.8% or so of the library.
HCV inhibitor: HCV inhibition; Huh7.5.1 HCVcc-Cre infection, luciferase reporter, 44 h; Potency, µM (series often up to 41.8 µM), for inactives: at the top dose activity change, negative = inhibition, most hits filed as inhibitors; 340,000 tested, 3.4% active; active = well fitted inhibition curve with a large enough effect; inconclusive = small, poorly fitted or top-dose-only effect, or another doubt; inactive = no such curve, though single readings can be large or run the other way; note: potency is the fitted concentration of half-maximal effect
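HCVcc-Cre virus at an moi near 0.5 was added right after compound to cells cultured 4 h from seeding (1,000 cells/well). Luciferase activity was determined 44 h later, 15 min after substrate addition at RT.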
MARV entry inh: inhibitors of Marburg virus binding or cell entry; 300,000 tested, 1.8% active; Marburg virus pseudotyped entry inhibition, cell reporter; Potency, µM (titrated, usually from 37.8 µM), for the others: at the highest dose activity change, negative = inhibition, most hits filed as inhibitors; calls by dose curve; tested in HEK293 cells; note: potency is the fitted concentration of half-maximal effect
Vaccinia mCherry: inhibitors of vaccinia virus infection (mCherry reporter signal); Vaccinia virus mCherry reporter infection, fluorescence; Potency, µM (doses to about 36.5 µM), inactives show top-dose activity change, negative = inhibition, hits mostly inhibitors; 310,000 tested, 0.63% active; calls by dose curve; tested in A549 cells; note: potency is the fitted concentration of half-maximal effect; nearly all actives have a fitted effect of over 35% in size
HCMV antiviral: blocks human cytomegalovirus replication; activity change, negative = inhibition, % at 57.5 µM; 410,000 tested, 4.5% active; HFF cells, HCMV-luciferase reporter, 72 h; stronger effect = lower value; in the data active = activity change below about -60%; inconclusive = no clear call, values can overlap the other calls; inactive = above about -39%
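Human foreskin fibroblasts infected with luciferase-reporter HCMV at MOI 1 PFU/cell, compounds at two doses. Luciferase measured 72 h post infection; normalized to buffer-only basal and Salinomycin (10uM) controls.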
VACV Venus inh: vaccinia inhibition (Venus reporter). Vaccinia virus Venus reporter expression, fluorescence. Potency, µM (top dose mostly 36.5 µM), inactives show top-dose activity change, negative = inhibition, most hits filed as inhibitors. 330,000 tested, 0.46% active. AID 720580; calls by dose curve; tested in A549 cells; note: potency is the fitted concentration of half-maximal effect; nearly all actives have a fitted effect of over 30% in size
LASV entry inh: Lassa virus entry inhibition; Lassa virus pseudotype entry inhibition, cell reporter; Potency, µM (highest dose often 37.9 µM), for the others: at the top dose activity change, negative = inhibition, hits mostly inhibitors; 300,000 tested, 1.2% active; AID 540256; calls by dose curve; tested in HEK293 cells; note: potency is the fitted concentration of half-maximal effect; nearly all actives have a fitted effect of over 50% in size
* hit, by the source's call; [ ] = another dose, or the depositor's remark. % is set by controls: 0 for no effect and ±100 for the full control effect.

What do the screens show for `CCCC[n+]1ccn(C2=C([O-])c3ccccc3C(=O)/C2=N\S(=O)(=O)c2ccc(Br)cc2)c1`?
HCV inhibitor: 10µM*; MARV entry inh: inconclusive; Vaccinia mCherry: inconclusive; HCMV antiviral: -13; VACV Venus inh: 98%; LASV entry inh: inconclusive

What do the screens show for `Oc1ccc(C[C@H]2CNC(=S)N2CC2CCCN2C[C@H](Cc2ccccc2)N2C[C@H](Cc3ccc(O)cc3)N(CC3CCCCCC3)C2=S)cc1` (some centres not stated)?
HCV inhibitor: inconclusive; Vaccinia mCherry: inconclusive; HCMV antiviral: -63*; VACV Venus inh: inconclusive

How did COc1ccc2cc(S(=O)(=O)c3ccccc3F)c(=O)oc2c1 do in these assays?
MARV entry inh: -21%[46.1 µM]; Vaccinia mCherry: -6%; HCMV antiviral: -12; VACV Venus inh: -9%; LASV entry inh: inconclusive

How did O=C(Nc1ccc(F)cc1)c1cccc(N2C(=O)C3C4CCC(C4)C3C2=O)c1 (configuration not stated) do in these assays?
HCV inhibitor: 5%; MARV entry inh: -11%; Vaccinia mCherry: -6%; HCMV antiviral: inconclusive; VACV Venus inh: -25%; LASV entry inh: -14%

What do the screens show for `CC(=CCO)CCO`?
MARV entry inh: 2%[14.2 µM]; LASV entry inh: inconclusive

What do the screens show for `COc1ccc(NC(=O)CSc2nc3ccc(Nc4nc(N5CCOCC5)nc(N5CCOCC5)n4)cc3s2)cc1`?
HCV inhibitor: 10µM*; HCMV antiviral: inconclusive

What do the screens show for `COc1cc(NC(=O)Nc2cccc(-c3noc(C)n3)c2)cc(OC)c1OC`?
Vaccinia mCherry: -7%; HCMV antiviral: -77*; VACV Venus inh: -13%; LASV entry inh: 0%[46.1 µM]

Results for O=C(Cc1ccc(OCC2CCCCC2)cc1)NO ?
Vaccinia mCherry: -16%; VACV Venus inh: 15%

What do the screens show for `CCOc1ccc(-c2cc3nc(C4CCN(C(=O)OC(C)(C)C)CC4)c(C(=O)Nc4cc(OC)ccc4OC)cn3n2)cc1`?
MARV entry inh: inconclusive; Vaccinia mCherry: -13%; HCMV antiviral: 12; VACV Venus inh: -19%; LASV entry inh: -24%[46.1 µM]

How did C=C(C)CSc1cc(C)c(C#N)c2nc3ccccc3n12 do in these assays?
HCV inhibitor: 11µM*; MARV entry inh: inconclusive; Vaccinia mCherry: inactive; HCMV antiviral: -75*; VACV Venus inh: -3%; LASV entry inh: inconclusive

Results for COc1ccc(-c2noc(N3CCC(C(=O)NC(C)c4ccccc4)CC3)n2)cc1 (configuration not stated) ?
HCV inhibitor: inconclusive; Vaccinia mCherry: inactive; HCMV antiviral: -63*; VACV Venus inh: -14%

Results for COc1ccc(-c2cccc(NS(=O)(=O)c3cc(C)c(Cl)cc3C)c2)nn1 ?
Vaccinia mCherry: -6%; HCMV antiviral: -17; VACV Venus inh: -10%; LASV entry inh: -20%[46.1 µM]

How did O=C(OCc1cccc(Cl)c1)c1cc(S(=O)(=O)N2CCCCC2)ccc1N1CCOCC1 do in these assays?
HCV inhibitor: 11µM*; MARV entry inh: 11µM*; Vaccinia mCherry: -11%; HCMV antiviral: -35; VACV Venus inh: -30%; LASV entry inh: inconclusive

Results for Cc1ccc(CNC(=O)CSc2c3c(nc4ccc(Cl)cc24)CCCC3)o1 ?
HCV inhibitor: inconclusive; MARV entry inh: inconclusive; Vaccinia mCherry: -26%; HCMV antiviral: 26; VACV Venus inh: -14%; LASV entry inh: 7.3µM*

Results for O=C(CCN1CCc2ccccc21)c1ccc2c(c1)OCCO2 ?
HCV inhibitor: inconclusive; MARV entry inh: inconclusive; Vaccinia mCherry: -9%; HCMV antiviral: 22; VACV Venus inh: -4%; LASV entry inh: -23%

What do the screens show for `CCCc1cc(=O)n2[nH]c(C)c(-c3ccccc3)c2n1`?
HCV inhibitor: -4%; MARV entry inh: -6%; HCMV antiviral: 90; VACV Venus inh: inconclusive; LASV entry inh: -17%

What do the screens show for `COc1cc2c(cc1OC)C(C)N(C(=S)Nc1ccccc1)CC2` (configuration not stated)?
HCV inhibitor: -8%; MARV entry inh: 18%; Vaccinia mCherry: -11%; HCMV antiviral: -14; VACV Venus inh: -5%; LASV entry inh: inconclusive

How did COc1ccc(COC(=O)c2cc([N+](=O)[O-])ccc2N2CCOCC2)cc1F do in these assays?
HCV inhibitor: 32µM*; MARV entry inh: inconclusive; Vaccinia mCherry: inconclusive; HCMV antiviral: -73*; VACV Venus inh: inconclusive; LASV entry inh: inconclusive

How did Cc1cc(C)cc(N(CCC#N)C(=O)CSc2nc3ccccc3c(=O)[nH]2)c1 do in these assays?
HCV inhibitor: -19%; MARV entry inh: 10µM*; Vaccinia mCherry: inactive; HCMV antiviral: 15; VACV Venus inh: -15%; LASV entry inh: inconclusive

Results for COc1ccc(C(=O)CCC(=O)N2CCN(c3cc(C)ccc3C)CC2)cc1 ?
HCV inhibitor: 10µM*; HCMV antiviral: inconclusive

What do the screens show for `Cc1sc2ncnc(N3CCC(C(=O)Nc4cc(S(C)(=O)=O)ccc4Cl)CC3)c2c1C`?
HCV inhibitor: inconclusive; MARV entry inh: inconclusive; Vaccinia mCherry: -10%; HCMV antiviral: -33; VACV Venus inh: -24%; LASV entry inh: -3%

How did CCN1CCN(c2csc3ccc(Br)cc3c2=O)CC1 do in these assays?
Vaccinia mCherry: -25%; HCMV antiviral: 5; VACV Venus inh: -21%; LASV entry inh: 21%[46.1 µM]

What do the screens show for `CC(C)Cn1c(N)c(C(=O)COC(=O)c2cccc(Cl)c2)c(=O)n(C)c1=O`?
HCV inhibitor: 2.2µM*; MARV entry inh: inconclusive; Vaccinia mCherry: -19%; HCMV antiviral: -1; VACV Venus inh: -13%; LASV entry inh: inconclusive

How did CCCCn1c(SCc2ccc(C(=O)OC)o2)nc2cc(S(N)(=O)=O)ccc21 do in these assays?
HCV inhibitor: 2.5µM*; MARV entry inh: -37%; Vaccinia mCherry: -16%; HCMV antiviral: -39; VACV Venus inh: -23%; LASV entry inh: inconclusive

How did CCN1CCN(C(=O)Cn2ncc3c4ccccc4n(Cc4ccccc4F)c3c2=O)CC1 do in these assays?
MARV entry inh: -34%[46.1 µM]; Vaccinia mCherry: -15%; HCMV antiviral: -25; VACV Venus inh: -8%; LASV entry inh: 1%[46.1 µM]

Results for CCOc1ccc(/C=N/Nc2ccc(C(F)(F)F)cc2[N+](=O)[O-])cc1O ?
HCV inhibitor: inconclusive; MARV entry inh: inconclusive; Vaccinia mCherry: inactive; HCMV antiviral: -13; VACV Venus inh: -13%; LASV entry inh: inconclusive

Results for COc1ccc(CCNC2=C(Cl)C(=O)N(CCc3ccccc3)C2=O)cc1OC ?
HCV inhibitor: 13µM*; MARV entry inh: inconclusive; Vaccinia mCherry: -17%; HCMV antiviral: -15; VACV Venus inh: -15%; LASV entry inh: -26%

From PubChem BioAssay
